Test: Plasmodium falciparum growth inhibition, primary screen, strain 3D7, DAPI fluorescence, 100 nL (AID 1184);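 further: parasites grown inside human red blood cells in medium with human serum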
Conditions: P. falciparum 3D7 growth, 3 d, higher = more signal

SMILES | z-score
COCCOC(=O)N1C(=O)[C@@]2(c3cc(C#CCC(C(=O)OC)C(=O)OC)ccc31)[C@H](C(N)=O)[C@H]1C(=O)O[C@H](c3ccccc3)[C@H](c3ccccc3)N1[C@@H]2c1ccccc1OCCO | -1.93
C=C(COC)/C(=C/C[C@@H](OC(C)=O)c1cccc(OCCO)c1)c1cnc2ccccc2c1 | -3.1
CC(C)[Si](C#Cc1ccccc1)(O[C@H](c1ccccc1)c1cn(Cc2ccccc2)nn1)C(C)C | -1.18
C[C@]1(C(=O)O)c2ccccc2C(=O)N(Cc2cc(C(F)(F)F)cc(C(F)(F)F)c2)[C@H]1c1ccc(CO)cc1 | 1.06
[N-]=[N+]=NCc1ccccc1[C@H]1OC(c2ccc(OCCCO)cc2)=N[C@@]1(CCS(=O)(=O)c1ccccc1)C(=O)NCCN1CCOCC1 | -2.35
C=CC[C@@]1(C(=O)NCCCOC)N=C(c2ccc(OCCCO)cc2)O[C@@H]1c1ccccc1CN=[N+]=[N-] | -2.25
CC(=O)NCCCC[C@@H]1NC(=O)[C@H]2C[C@@H](C(=O)O)[C@@H](c3cccc(OCCO)c3)N2C1=O | -0.48
C=CCNC(=O)[C@H]1[C@@H]2C(=O)O[C@@H](c3ccccc3)[C@@H](c3ccccc3)N2[C@@H](c2ccc(O)cc2)[C@]12C(=O)Nc1ccccc12 | 0.478
Cc1ccc(S[C@]2(C(=O)NC(C)C)CC(=O)N(Cc3ccccc3)[C@@H]2c2ccc(CO)cc2I)cc1 | -0.158
COC(=O)c1ccc(OC)c(/C=C\CC(OC(=O)c2ccncc2)c2ccccc2)c1 (stereo not given) | -1.33
COc1ccc([Si](C)(C)[C@H]2[C@H](CC(=O)N(CCO)Cc3ccccc3)O[C@@]3(C(=O)N(Cc4ccc(N5C(=O)c6cccc7cccc5c67)cc4)c4ccccc43)[C@@H]2C)cc1 | -2.11
C=C(C)C1CN([C@H](CO)c2ccccc2)C(=O)/C1=C\c1ccccc1 (stereo not given in full) | -1.9
C[N+](C)(C)CCCC[C@@H]1NC(=O)[C@H]2C[C@@H](C(=O)NCCCCCN)[C@@H](c3ccc(O)cc3)N2C1=O | 0.435
CC(=O)NCCCC[C@@H]1NC(=O)[C@H]2C[C@@H](C(=O)NCCCCCN)[C@@H](c3ccc(O)cc3)N2C1=O | 0.0481
O=C1c2ccccc2[C@](Cc2ccccc2I)(C(=O)NCCN2CCOCC2)[C@H](c2ccc(CO)cc2)N1Cc1ccccc1C(F)(F)F | -1.29
CCOC(=O)C[C@H]1[C@H](OC(=O)c2ccc(-c3ccccc3)cc2)[C@@H](NC(=O)c2ccc(-c3ccccc3)cc2)c2cc(OCCCO)ccc2N1C(=O)c1ccccc1 | -0.482
COC(=O)C1=CC(CCCO)=CC(c2ccc(CN3CCCC3)cc2)N(C)C=C1C(=O)OC (stereo not given) | 0.34
CCCC1(C(=O)OC)C=C2C(=C(C(C)C)C(=O)C2C)CN1 (stereo not given) | 0.77

SMILES | z-score
C=CCOC(=O)[C@H]1[C@@H]2C(=O)O[C@@H](c3ccccc3)[C@@H](c3ccccc3)N2[C@@H](c2ccc(OCCOC(=O)[C@H]3C[C@H]4C(=O)NCC(=O)N4[C@H]3c3cccc(OCCO)c3)cc2)[C@]12C(=O)Nc1ccc(I)cc12 | -1.8
C=CCNC(=O)[C@H]1[C@@H]2C(=O)O[C@@H](c3ccccc3)[C@@H](c3ccccc3)N2[C@@H](c2ccc(O)cc2)[C@]12C(=O)N(C(=O)OCCOC)c1ccc(C#Cc3ccc(OC)cc3)cc12 | -0.812
CS(=O)(=O)CCOC(=O)C1=CC(CCCO)=CC(C2CC2)N(Cc2sc3ccccc3c2Cl)C=C1C(=O)OCCS(C)(=O)=O (stereo not given) | -3.02
CC(C)(C)OC(=O)CC[C@@]1(C(=O)N2CCOCC2)N=C(c2ccc(OCCCO)cc2)O[C@@H]1c1ccccc1CN=[N+]=[N-] | -2.12
CN1C(=O)C2C=CC(C(O)c3ccc(I)cc3)N(N(c3ccccc3)c3ccccc3)C2C1=O (stereo not given) | 0.387
CC(C)(C)OC(=O)N1[C@@H](C=C(Br)Br)COC1(C)C | 0.438
CCCN1C(=O)[C@@]2(c3ccc([N+](=O)[O-])cc3)CC(=O)N(C3CCCCC3)[C@@H]2c2ccc(CO)cc21 | 0.069
C=CCNC(=O)[C@H]1[C@@H]2C(=O)O[C@@H](c3ccccc3)[C@@H](c3ccccc3)N2[C@@H](c2ccc(OCCO)cc2)[C@]12C(=O)N(C(=O)OCCOC)c1ccc(C#CCC(C(=O)OC)C(=O)OC)cc12 | -1.82
CN1C(=O)C2C=CC(C(O)COCc3ccccc3)N(Nc3ccc([N+](=O)[O-])cc3[N+](=O)[O-])C2C1=O (stereo not given) | 0.391
COC(=O)C1=CC(c2ccc(CO)cc2)=CC(C2CC2)N(Cc2cc3c(cc2Br)OCO3)C=C1C(=O)OC (stereo not given) | -2.29
C=CC[C@H](O)c1ccc(O)c(F)c1 | -0.418
COc1ccc(C(O)C2C=CC3C(=O)N(c4ccccc4)C(=O)C3N2Nc2ccccc2F)c2ccccc12 (stereo not given) | 0.482
C=C(COC)C(=O)CC[C@@H](OC(=O)c1ccccc1-c1ccccc1C(=O)O)c1ccccc1OCCO | -2.51
COC(=O)C(CC#Cc1ccc2c(c1)[C@]1(C(=O)N2)[C@H](C(=O)N2CCCCCCC2)[C@H]2C(=O)O[C@H](c3ccccc3)[C@H](c3ccccc3)N2[C@@H]1c1ccc(OCCO)cc1)C(=O)OC | -2.14
C[C@H]1C2[C@H](Cc3ccccc3)NC(=O)[C@]23C(=O)N[C@@H](Cc2ccccc2)C(=O)N2CCC[C@H]2C(=O)NC/C=C/CC/C=C/C3[C@@H]2O[C@]12C (stereo not given in full) | -2.99
CCCC[C@@H](O)C1=C(C)Cn2c(=O)n(-c3ccccc3)c(=O)n2[C@H]1CO | 0.0686
CC(C)c1ccc(NN2C(C(O)C3CCCCC3)C=CC3C(=O)N(c4ccccc4)C(=O)C32)cc1 (stereo not given) | 0.142

Source: PubChem BioAssay
